Source: PubChem BioAssay
Sampled rows, rich in hits. Any-hit rate of the full collection: about 0.41%.
GLA inh pH 4.5: alpha-galactosidase A (human) inhibition, pH 4.5 | purified enzyme, 4-MU-alpha-Gal fluorescence, pH 4.5 | activity change, negative = inhibition, % at 105 µM | 230,000 tested, under 10 active | AID 1467
aGlu spleen mod: inhibitors or activators of human alpha-glucosidase in spleen homogenate; 240,000 compounds, 0.006% hits; P10253; Potency, µM (series often up to 79.9 µM), actives largely listed as inhibitors; human spleen homogenate, 4-MU-alpha-glucoside fluorescence
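Human spleen homogenate (1 ug) with 4-methylumbelliferyl-alpha-D-glucopyranoside (1 mM final) in 50 mM citrate/phosphate pH 5.0, 0.01% Tween-20; 40 min at 37 C. Stopped at pH 10; 4-MU fluorescence Ex 365/Em 440 nm; AC50 by Hill fit.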
aGal spleen mod: alpha-galactosidase A (human) modulation; 240,000 compounds, 0.008% hits; human spleen homogenate, 4MU-alpha-Gal fluorescence, 40 min; Potency, µM (titrated, usually from 80 µM), actives largely listed as inhibitors; AID 2107; P06280
Target sequence (P06280 32-429 limits assumed): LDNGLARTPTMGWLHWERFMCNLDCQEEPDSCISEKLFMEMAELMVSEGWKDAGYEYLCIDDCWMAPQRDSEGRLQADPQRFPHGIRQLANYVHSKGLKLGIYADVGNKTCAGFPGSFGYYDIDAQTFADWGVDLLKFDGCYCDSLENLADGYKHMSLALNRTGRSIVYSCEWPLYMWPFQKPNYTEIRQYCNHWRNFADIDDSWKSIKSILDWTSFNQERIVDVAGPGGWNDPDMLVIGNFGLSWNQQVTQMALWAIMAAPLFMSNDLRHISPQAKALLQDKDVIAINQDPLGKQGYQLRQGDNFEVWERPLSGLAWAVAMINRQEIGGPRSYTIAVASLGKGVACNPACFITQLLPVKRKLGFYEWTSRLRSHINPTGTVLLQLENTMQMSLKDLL
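qHTS titration in buffer at pH 5.0. Alpha-galactosidase activity in spleen homogenate was measured via 4-methylumbelliferone release from 1 mM fluorogenic substrate after 40 min at 37C and a pH 10 stop. AC50 came from Hill fits of control-normalized data.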
GAA inhib: inhibitors of human lysosomal alpha-glucosidase | P10253 | purified human GAA, 4-MU-alpha-glucoside fluorescence | Potency, µM (series often up to 76.9 µM), most hits filed as inhibitors | 200,000 compounds, 0.005% hits
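Fluorescence at Ex 365/Em 440 nm from 4-methylumbelliferone reported enzyme activity after 20 min at room temperature. Reactions used 4 nM enzyme and 400 uM substrate at pH 5.0; curves fitted with the Hill equation.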
GAA glycogen mod: inhibitors or activators of human alpha-glucosidase glycogen cleavage | recombinant GAA, glycogen substrate, Amplex Red glucose oxidase fluorescence | P10253 | Potency, µM (top dose mostly 76.4 µM), hits mostly inhibitors | 300,000 compounds, 0.38% hits;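 also: the screen sought inhibitors and activators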
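Recombinant human enzyme (4 nM); glycogen substrate; 37 C, 40 min, pH 5.0. Readout: coupled glucose oxidase/Amplex Red fluorescence.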
N370S GC: N370S glucocerebrosidase modulation, Gaucher chaperone candidate | N370S GC spleen homogenate, 4MU-glucoside fluorescence | 330,000 compounds, 0.092% hits | Potency, µM (titrated, usually from 59.4 µM), usual class: inhibitors | P04062
Hits are given with their value; - = inactive; ? = inconclusive; . = no result shown; [ ] = remark or other dose. Calls follow the shape of the dose curve; as a rule, active = well fitted curve in the direction sought with a large enough effect; inconclusive = small, poorly fitted or top-dose-only effect, or another doubt; inactive = no such curve, though single readings can be large; an effect the other way counts as inactive or inconclusive.

SMILES	GLA inh pH 4.5	aGlu spleen mod	aGal spleen mod	GAA inhib	GAA glycogen mod	N370S GC
CC(=O)Nc1ccc2c(c1)OCO2	-	-	-	-	-	-
O=c1oc2ccccc2c2oc3cc(O)c(O)cc3c12	-	-	-	.	28µM	-
CCOc1ccccc1N1C(=O)CC(N(O)c2ccccc2)C1=O (configuration not stated)	-	-	-	-	-	-
Cc1ccc(-c2cnc(NCc3c(F)cccc3Cl)n2C)cc1	.	.	.	.	22.4µM	.
O=c1nc(/C=C/c2ccc(O)c(O)c2)oc2ccccc12	-	-	-	.	7.08µM	-
COc1ccc(Br)cc1S(=O)(=O)NNC(=O)c1c(C)nc2ccccn12	-	-	-	-	10µM	-
CCN(Cc1ccccc1)S(=O)(=O)c1ccc(C(=O)N(CCCN(C)C)c2nc3cc(C)cc(C)c3s2)cc1	.	.	.	.	.	14µM
O=C(O)c1ccc(Nc2nc(-c3ccc([N+](=O)[O-])cc3)nc3ccccc23)cc1	.	.	.	.	-	-
O=C(CCC(=O)N1CCN(c2ccc(O)cc2)CC1)c1cccs1	-	-	-	.	11.1µM	-
c1ccc(N2CCN(c3ncccn3)CC2)cc1	-	-	-	-	-	-
CCc1ccc(-n2nc(CO)c(C(=O)NCCOC)n2)cc1	.	.	.	.	-	.
CC(C)C(c1nnnn1Cc1ccc(F)cc1)N1CCN(c2ccc(O)cc2)CC1 (configuration not stated)	-	-	-	-	7µM	?
Cc1ccc(S(=O)(=O)N2CCN(C(=O)N(c3ccccc3)c3ccccc3)CC2)cc1	-	-	-	25µM	?	.
C/C(CCN1CCCc2nc(C)c(C)cc21)=N\O[C@@H](C)c1cn([C@H](CO)Cc2ccccc2)nn1	.	-[17.4 µM]	-[17.5 µM]	.	.	-[12.8 µM]
CCOc1ccc(S(=O)(=O)N(CC(=O)NCCc2ccc(OC)cc2)c2ccccc2)cc1	.	.	.	.	-	.
O=C(NNc1nc2ccccc2nc1C(F)(F)F)c1ccccc1	-	-	-	-	11µM	-
CCNC(=S)N/N=C(\C)c1ccc2ccccc2c1OC(F)F	-	-	-	-	50µM	-
CCOc1ccc(N(CC(=O)Nc2ccc(C)cc2)S(=O)(=O)c2c(C)[nH]c(=O)[nH]c2=O)cc1	-	-	-	.	-	2.8µM
O=S(=O)(c1ccc(OCC(O)CN2CCN(c3ccccc3O)CC2)cc1)N1CCOCC1 (configuration not stated)	-	-	-	-	6.31µM	-
CCN(c1ccc(C)cc1C)S(=O)(=O)c1nnc(NC(=O)CC(C)C)s1	.	.	.	.	-	.
COC(=O)c1cc(NCc2ccccc2F)ccc1N1CCOCC1	-	-	-	-	?	-
COc1cc(C)ccc1OCCSc1nc2ccc(NC(C)=O)cc2s1	.	.	.	.	-	.
CCc1ccc(NC(=S)Nc2cc(OC)c(NC(=O)C(C)C)cc2OC)cc1	-	-	-	-	12.5µM	-
CC(C)[C@H](NC(=O)[C@H](CC(=O)O)NC(=O)CNC(=O)[C@@H](N)CCCN=C(N)N)C(=O)O	.	-	-	.	.	-
CCOc1ccc(N(CC(=O)Nc2ccc(OC)cc2)S(=O)(=O)c2c(C)[nH]c(=O)[nH]c2=O)cc1	-	-	-	-	-	?
SMILES	GLA inh pH 4.5	aGlu spleen mod	aGal spleen mod	GAA inhib	GAA glycogen mod	N370S GC
CCc1cccc(NCc2ccccc2-c2nnc(-c3ccccc3Cl)o2)c1	.	.	.	.	-	.
Oc1ccc(Nc2nc(-c3ccc(O)cc3)cs2)cc1	-	-	-	-	24.9µM	15.8µM
CC(=O)Nc1ccc(Nc2nc(-c3ccccc3)nc3ccccc23)cc1	-	-	-	-	-	6.3µM
c1ccc(CNc2nc(-c3ccoc3)nc3ccccc23)cc1	.	-	-	.	.	?
COc1cc(NC(=S)NC(C)=O)ccc1NC(=O)C(C)C	-	-	-	-	-	-
CCc1cccc(C)c1Nc1c(-c2ccc(N(C)C)cc2)nc2cnccn12	.	.	.	.	10µM	.
COc1ccc(Cn2nnnc2C(C(C)C)N2CCN(c3ccccc3OC)CC2)cc1 (configuration not stated)	-	-	-	-	-	-
COC(=O)C1=C(C(=O)OC)[C@@H]2Nc3ccccc3[C@@]23C[C@@H](C(=O)OC)N(S(=O)(=O)c2ccc(C)cc2)C3=N1	-	-[17.4 µM]	-[17.5 µM]	.	.	-[12.8 µM]
CCOc1ccc(NC(=O)CN(c2ccc(OCC)cc2)S(=O)(=O)c2c(C)[nH]c(=O)[nH]c2=O)cc1	-	-	-	-	-	6.3µM
Cc1cnc(CNc2nc(-c3ccccc3Cl)nc3ccccc23)cn1	.	-	-	.	.	?
Oc1cccc(NC(=S)N=Nc2c(O)[nH]c3ccc(Br)cc23)c1	-	-	-	.	-	7.9µM
CC(=O)N1CC[C@@H]2CC(=O)CC[C@@H]21	-	-	-	.	.	-
Cc1cc(Nc2cccc(Cl)c2)nc2ccc(NC(=O)COc3ccc(Cl)cc3)cc12	.	.	.	.	-	.
COCCCNC(=S)NNC(=S)Nc1ccccc1	-	-	-	-	6.26µM	-
O=C(O)c1cc(NCc2c(F)cccc2Cl)ccc1N1CCOCC1	-	-	-	-	7.1µM	-
COc1ccccc1N1CCN(CCn2c(=O)c3c(c4ccccc4n3C)n(C)c2=O)CC1	.	-	-	.	.	-
Cc1ccc(S(=O)(=O)c2cc(Nc3ccccc3)ccc2O)cc1	.	.	.	.	.	-
C[C@@H](c1ccccc1)N1C(=O)[C@H]2[C@@H]3[C@H](O)C=CC(=O)[C@H]3CC[C@H]2C1=O	.	-[17.4 µM]	-[17.5 µM]	.	.	-[12.8 µM]
Cc1ccc(NC(=S)NNC(=O)c2nn(C)cc2Cl)cc1	-	-	-	-	14.1µM	-
Cc1ccc(N2CCN(C(=O)c3cn(C)c4ccc(S(=O)(=O)N5CCCC5)cc4c3=O)CC2C)cc1 (configuration not stated)	.	.	.	.	-	.
CC(C)NC(=O)C1=NN(c2ccccc2)C(=O)CC1	.	.	.	.	-	-
COc1ccc(C2=Nn3c(nnc3-c3ccc(OC)cc3OC)SC2)c(OC)c1	.	-	-	.	.	-
N#CCCCS(=O)(=O)c1nnnn1-c1ccc(Br)cc1	-	-	-	.	.	-
Oc1ccc(Nc2nc(-c3cccnc3)cs2)cc1	.	.	.	.	17.8µM	-
N=c1c2c(-c3ccccc3)c(-c3ccccc3)n(Cc3ccccc3)c2ncn1CCO	?	-	-	?	-	3.98µM
CCN(CC)c1ccc(/C=N/Nc2nc(C)cc(C)n2)cc1	-	-	-	.	11.2µM	-
Cc1cccc(NC(=S)NNC(=O)c2nn(C)cc2Cl)c1	-	-	-	-	?	-
